Measurements from ChEMBL document CHEMBL1961873, “Compounds: GSK PKIS; Assays: Nanosyn kinase panel” (2012).

Target: Tyrosine-protein kinase Fes/Fps (Homo sapiens) (UniProt P07332)
Conditions: at 1 µM
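Note: mean inhibition of FES from the GSK PKIS kinase inhibitor screening set, assayed by Nanosyn.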

Sequence of Tyrosine-protein kinase Fes/Fps (Homo sapiens) (P07332 whole entry): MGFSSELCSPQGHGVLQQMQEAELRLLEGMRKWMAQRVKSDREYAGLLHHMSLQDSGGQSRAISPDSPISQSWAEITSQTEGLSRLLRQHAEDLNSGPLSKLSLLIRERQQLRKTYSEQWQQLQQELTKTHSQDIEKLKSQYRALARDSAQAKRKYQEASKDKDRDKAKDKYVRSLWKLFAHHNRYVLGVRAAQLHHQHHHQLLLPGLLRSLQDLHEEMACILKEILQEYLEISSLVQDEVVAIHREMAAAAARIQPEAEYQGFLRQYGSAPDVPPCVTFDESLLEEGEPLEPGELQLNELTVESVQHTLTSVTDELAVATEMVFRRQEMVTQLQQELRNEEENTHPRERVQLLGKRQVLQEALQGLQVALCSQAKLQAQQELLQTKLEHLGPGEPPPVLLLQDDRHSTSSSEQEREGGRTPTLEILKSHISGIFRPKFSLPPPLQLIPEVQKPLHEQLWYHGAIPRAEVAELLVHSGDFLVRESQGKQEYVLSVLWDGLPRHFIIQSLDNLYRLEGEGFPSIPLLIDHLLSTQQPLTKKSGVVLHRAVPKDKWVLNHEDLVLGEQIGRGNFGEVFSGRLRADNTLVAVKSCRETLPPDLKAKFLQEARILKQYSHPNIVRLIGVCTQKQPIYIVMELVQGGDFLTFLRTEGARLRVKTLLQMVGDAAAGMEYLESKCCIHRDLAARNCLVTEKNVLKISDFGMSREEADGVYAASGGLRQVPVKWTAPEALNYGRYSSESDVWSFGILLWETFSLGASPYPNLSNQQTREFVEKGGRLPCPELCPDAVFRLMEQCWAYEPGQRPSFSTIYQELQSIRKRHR

Compared with `O=C(Nc1n[nH]c2nnc(-c3cccnc3)cc12)C1CC1`, `CS(=O)(=O)Nc1ccc(-c2ccc3c(NC(=O)C4CC4)n[nH]c3c2)cc1` is higher in inhibition: -1.66% for the first, 4.38% for the second.

Compared with `CN1CCC(n2cnc(-c3ccc(F)cc3)c2-c2ccnc(NCCO)n2)CC1`, `COc1ccc(-c2nn3ncccc3c2-c2ccnc(Nc3ccc(F)c(F)c3)n2)cc1` is lower in inhibition: 3.24% for the first, 2.57% for the second.

First: COc1cc2c(cc1Nc1nc(Nc3cccc(F)c3C(N)=O)c3cc[nH]c3n1)N(C(=O)CN1CCN(C(C)C)CC1)CC2
Second: CNC(=O)c1ncccc1Nc1nc(Nc2cc3c(cc2OC)CCCN3C(=O)CN(C)C)nc2[nH]ccc12
The inhibition of the first is lower: 59.2% for the first, 80.6% for the second.

First: COc1ccc2ncn(-c3cc(O[C@H](C)c4ccccc4C(F)(F)F)c(C(N)=O)s3)c2c1
Second: COc1ccc(Nc2ncc(-c3ccccc3)o2)cc1OC
The inhibition of the first is lower: 0.25% for the first, 3.66% for the second.

Going from `O=C(O[C@H]1CN[C@H](C#Cc2cc3ncnc(Nc4ccc5c(ccn5Cc5cc(F)ccc5F)c4)c3s2)C1)N1CCOCC1` to `CN(c1ccc(NC(=O)NCCN2CCOCC2)cc1)c1ccnc(Nc2ccc(CS(C)(=O)=O)cc2)n1`, the inhibition rises from 3.52% to 7.78%.

Going from `c1ccc(-c2n[nH]cc2-c2ccnc(-c3ccc(OCCn4ccnc4)cc3)c2)nc1` to `CS(=O)(=O)CCNCc1ccc(-c2ccc3ncnc(Nc4ccc(OCc5cccc(C(F)(F)F)c5)cc4)c3c2)o1`, the inhibition rises from -0.73% to 4.12%.

First: CCn1c(-c2nonc2N)nc2cncc(C(=O)NCCNC)c21
Second: Cc1cc(O)cc(C)c1/C=C/c1cncc(C(N)=O)c1
The inhibition of the first is higher: 4.8% for the first, 1.94% for the second.

Going from `COc1cc(N2CCN(C(C)C)CC2)ccc1Nc1nc(Nc2cccc3ncccc23)c2cc[nH]c2n1` to `FC(F)(F)CNc1nccc(-c2cnn3ncccc23)n1`, the inhibition falls from 10% to 1.66%.
